# Where “and” joins values, the source holds several entries; their conditions need not be identical. Equal entries are not always repeated. Records with an inconclusive call do not appear. Some compounds were tested as several samples or in several runs, with calls that do not always agree. Calls of active or inactive are those of the source. Rule for the calls, unless noted: active = hit-call score of the fitted dose curve at least 0.9, where 1 is the maximum; inconclusive = response in the unintended direction; inactive = score below 0.9.
# Assays:
# [1] = biological target: Peroxisome proliferator-activated receptor gamma (Homo sapiens) (UniProt P37231); assay: ATG_hPPARg_XSP2: Attagene TRANS-FACTORIAL Multi-Species (XSP2) HepG2 Assay for human Peroxisome Proliferator-activated Receptor gamma (PPARg) (AID 2283829);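 note: actives raise reporter mRNA above DMSO so AC50 reflects PPARg activation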
# Procedure, shortened: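 HepG2 cells transiently transfected with GAL4-UAS reporter units driven by chimeric NR-Gal4 proteins; androgen receptor stimulated with 3 nM 6-alpha-fluorotestosterone and 1.5 nM norgestrel. After 24 h, reporter mRNA quantified by RT-PCR and capillary electrophoresis versus DMSO.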
# [2] = biological target: Nuclear receptor subfamily 1 group I member 2 (Mus musculus) (UniProt O54915); assay: ATG_mPXR_XSP2: Attagene TRANS-FACTORIAL Multi-Species (XSP1) HepG2 Assay for mouse Pregnane X Receptor (PXR) (AID 2283831)
# Procedure, shortened: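 HepG2 cells transiently transfected with GAL4-UAS reporter units expressing chimeric NR-Gal4 proteins; 24 h compound exposure. Reporter mRNA quantified by RT-PCR and capillary electrophoresis fluorescence; gain of signal fitted against DMSO.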
# [3] = system: zebrafish Peroxisome Proliferator-activated Receptor gamma (PPARg), gene 557037; assay: ATG_zfPPARg_XSP2: Attagene TRANS-FACTORIAL Multi-Species (XSP2) HepG2 Assay for zebrafish Peroxisome Proliferator-activated Receptor gamma (PPARg) (AID 2283833);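 note: reporter mRNA from a zebrafish PPARg GAL4 chimera measured by RT-PCR and capillary electrophoresis; actives increase reporter signal over DMSO so AC50 reflects activation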
# Procedure, shortened: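 HepG2 cells transiently transfected with multiplexed GAL4-UAS reporter units expressing chimeric NR-Gal4 receptors, dosed 24 h. Reporter mRNA quantified by RT-PCR, fluorescent labelling, HpaI digestion and capillary electrophoresis; gain of signal fitted against DMSO.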
# [4] = system: turtle Thyroid Hormone Receptor, alpha (TRa), gene 101949057; assay: ATG_trTRa_XSP2: Attagene TRANS-FACTORIAL Multi-Species (XSP1) HepG2 Assay for turtle Thyroid Hormone Receptor, alpha (TRa) (AID 2283834);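 note: hits raise reporter mRNA over the DMSO baseline so AC50 marks activators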
# Procedure, shortened: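 HepG2 cells transiently transfected with GAL4-UAS reporter units for chimeric turtle TRa-Gal4; mRNA measured 24 h after dosing by RT-PCR and capillary electrophoresis fluorescence, gain of signal fitted against DMSO.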
# [5] = ATG_M_61_XSP2: Attagene TRANS-FACTORIAL Multi-Species (XSP2) HepG2 Assay for M61 Transcription Factor (Internal Marker) (AID 2283835; active = hit-call score of the fitted dose curve at least 0.9, where 1 is the maximum; inactive = score below 0.9;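 note: active means a rise in signal above the DMSO baseline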)
# Procedure, shortened: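 Internal background marker, read as RT-PCR/capillary-electrophoresis reporter mRNA 24 h post-dose in transiently transfected HepG2 cells. Androgen receptor stimulated with 3 nM 6-alpha-fluorotestosterone plus 1.5 nM norgestrel; gain of signal versus DMSO analysed.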
# [6] = biological target: zebrafish Thyroid Hormone Receptor beta (TRb), thrb (gene 30607) (UniProt Q9PVE4); assay: ATG_zfTRb_XSP2: Attagene TRANS-FACTORIAL Multi-Species (XSP1) HepG2 Assay for zebrafish Thyroid Hormone Receptor beta (TRb) (AID 2283836)
# Procedure, shortened: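 Reporter transcripts were measured by RT-PCR with fluorescent primer extension and capillary electrophoresis, 24 h after chemical dosing of transiently transfected HepG2 cells. Activity was scored as upward signal versus DMSO baseline.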
# [7] = biological target: frog Thyroid hormone Receptor alpha (TRa), thra-a (gene 397942) (UniProt P15204); assay: ATG_frTRa_XSP2: Attagene TRANS-FACTORIAL Multi-Species (XSP2) HepG2 Assay for frog Thyroid hormone Receptor alpha (TRa) (AID 2283839);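 for AC50: AC50 reflects induction of frog TRa-driven reporter mRNA above DMSO baseline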
# Procedure, shortened: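 HepG2 transiently transfected with multiplexed GAL4-UAS reporters driven by frog TRa-Gal4 chimeras; 24 h chemical exposure. Reporter mRNA quantified by RT-PCR, FAM labelling, HpaI digestion and capillary electrophoresis; gain of signal versus DMSO.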
# [8] = biological target: human Thyroid hormone Receptor beta (TRb), THRB (gene 7068) (UniProt P10828); assay: ATG_hTRb_XSP2: Attagene TRANS-FACTORIAL Multi-Species (XSP2) HepG2 Assay for human Thyroid hormone Receptor beta (TRb) (AID 2283840);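 note: actives raise reporter mRNA so potency reflects agonist-like gain of signal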
# Procedure, shortened: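 HepG2 transiently transfected with a multi-species panel including a human TRb–Gal4 chimera driving Gal4-UAS reporters; medium contained 3 nM 6-alpha-fluorotestosterone and 1.5 nM norgestrel. 24 h dosing; RT-PCR/capillary electrophoresis readout; positive-direction fit vs DMSO.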
# [9] = system: Sodium/Iodide Symporter (NIS), SLC5A5 (gene 6528); assay: CPHEA_Stoker_NIS_Inhibition_RAIU: CPHEA's Radioactive Iodide Uptake (RAIU) Assay for Sodium/Iodide Symporter (NIS) Inhibition, Stoker and Laws Labs (AID 2283841)
# Procedure, shortened: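 Iodide uptake through human NIS is measured in an engineered HEK293T line. Cells take up 125I (329pM final) for 2 hours at room temperature alongside chemicals at 0.001–100uM. Retained radioactivity is counted, and the signal is expressed against DMSO controls.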
# [10] = biological target: PGR (gene 5241) (UniProt P06401); assay: TOX21_PR_BLA_Followup_Antagonist_ratio: Tox21 HEK293 Progesterone Receptor (PR) Antagonism Beta-lactamase Follow-Up Assay, Ratio (AID 2283934)
# Procedure, shortened: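 Read-out: blue/green beta-lactamase FRET ratio (cleaved ch2 over uncleaved ch1), fitted relative to DMSO baseline. Cells: PR-UAS-bla HEK293T, GAL4-UAS reporter, stimulated with 1 nM R5020 final; 16 hr compound exposure, 37C.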
# frog Thyroid hormone Receptor alpha (TRa), thra-a (gene 397942), sequence (P15204 whole entry, looked up, the tested form may be a part): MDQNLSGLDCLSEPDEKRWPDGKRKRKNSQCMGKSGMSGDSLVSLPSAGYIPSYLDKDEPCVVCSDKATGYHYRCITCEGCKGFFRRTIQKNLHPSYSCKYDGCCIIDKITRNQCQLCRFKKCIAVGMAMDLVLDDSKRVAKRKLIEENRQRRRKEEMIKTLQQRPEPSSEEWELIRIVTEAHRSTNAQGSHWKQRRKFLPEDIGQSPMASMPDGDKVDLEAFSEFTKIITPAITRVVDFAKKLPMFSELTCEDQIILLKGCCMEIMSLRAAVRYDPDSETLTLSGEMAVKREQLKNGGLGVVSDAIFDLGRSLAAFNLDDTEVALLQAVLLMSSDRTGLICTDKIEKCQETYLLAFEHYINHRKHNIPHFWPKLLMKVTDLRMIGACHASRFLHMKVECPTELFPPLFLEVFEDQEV
# Peroxisome proliferator-activated receptor gamma (Homo sapiens), sequence (P37231 whole entry, looked up, the tested form may be a part): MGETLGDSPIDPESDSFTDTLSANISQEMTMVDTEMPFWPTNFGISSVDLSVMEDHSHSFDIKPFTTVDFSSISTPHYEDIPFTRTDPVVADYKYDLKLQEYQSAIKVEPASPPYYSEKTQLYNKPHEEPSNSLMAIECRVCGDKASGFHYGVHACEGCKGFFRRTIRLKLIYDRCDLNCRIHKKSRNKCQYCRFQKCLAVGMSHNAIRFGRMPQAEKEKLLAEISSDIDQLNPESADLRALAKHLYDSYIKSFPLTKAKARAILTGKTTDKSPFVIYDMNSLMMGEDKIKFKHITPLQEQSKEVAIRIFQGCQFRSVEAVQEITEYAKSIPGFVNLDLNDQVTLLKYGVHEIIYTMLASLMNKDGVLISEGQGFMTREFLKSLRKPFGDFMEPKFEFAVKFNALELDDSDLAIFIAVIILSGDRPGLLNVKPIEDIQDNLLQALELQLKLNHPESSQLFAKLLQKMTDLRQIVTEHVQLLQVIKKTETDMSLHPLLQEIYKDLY
# Nuclear receptor subfamily 1 group I member 2 (Mus musculus), sequence (O54915 whole entry, looked up, the tested form may be a part): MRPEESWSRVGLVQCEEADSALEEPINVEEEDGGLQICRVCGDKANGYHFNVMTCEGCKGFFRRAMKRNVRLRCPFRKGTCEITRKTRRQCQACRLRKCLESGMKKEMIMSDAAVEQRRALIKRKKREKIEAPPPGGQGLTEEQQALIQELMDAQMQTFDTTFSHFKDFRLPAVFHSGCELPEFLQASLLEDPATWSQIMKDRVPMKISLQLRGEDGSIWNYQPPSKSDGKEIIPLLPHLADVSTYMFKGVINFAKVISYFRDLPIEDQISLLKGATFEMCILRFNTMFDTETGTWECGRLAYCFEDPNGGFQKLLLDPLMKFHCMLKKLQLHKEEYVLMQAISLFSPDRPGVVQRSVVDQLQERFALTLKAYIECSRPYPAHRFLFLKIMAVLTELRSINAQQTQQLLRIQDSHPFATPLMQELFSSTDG
# human Thyroid hormone Receptor beta (TRb), THRB (gene 7068), sequence (P10828 whole entry, looked up, the tested form may be a part): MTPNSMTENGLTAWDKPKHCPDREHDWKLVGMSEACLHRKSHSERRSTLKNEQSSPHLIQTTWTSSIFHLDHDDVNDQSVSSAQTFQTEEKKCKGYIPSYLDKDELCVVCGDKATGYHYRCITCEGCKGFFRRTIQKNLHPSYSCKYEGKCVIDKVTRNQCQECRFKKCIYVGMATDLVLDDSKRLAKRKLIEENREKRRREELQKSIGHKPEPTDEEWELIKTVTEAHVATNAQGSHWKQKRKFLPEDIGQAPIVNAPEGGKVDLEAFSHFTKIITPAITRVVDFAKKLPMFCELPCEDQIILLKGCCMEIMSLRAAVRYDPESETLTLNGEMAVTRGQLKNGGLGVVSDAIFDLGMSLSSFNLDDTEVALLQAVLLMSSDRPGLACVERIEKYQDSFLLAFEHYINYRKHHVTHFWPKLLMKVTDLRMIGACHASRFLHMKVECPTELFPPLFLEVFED
# PGR (gene 5241), sequence (P06401 whole entry, looked up, the tested form may be a part): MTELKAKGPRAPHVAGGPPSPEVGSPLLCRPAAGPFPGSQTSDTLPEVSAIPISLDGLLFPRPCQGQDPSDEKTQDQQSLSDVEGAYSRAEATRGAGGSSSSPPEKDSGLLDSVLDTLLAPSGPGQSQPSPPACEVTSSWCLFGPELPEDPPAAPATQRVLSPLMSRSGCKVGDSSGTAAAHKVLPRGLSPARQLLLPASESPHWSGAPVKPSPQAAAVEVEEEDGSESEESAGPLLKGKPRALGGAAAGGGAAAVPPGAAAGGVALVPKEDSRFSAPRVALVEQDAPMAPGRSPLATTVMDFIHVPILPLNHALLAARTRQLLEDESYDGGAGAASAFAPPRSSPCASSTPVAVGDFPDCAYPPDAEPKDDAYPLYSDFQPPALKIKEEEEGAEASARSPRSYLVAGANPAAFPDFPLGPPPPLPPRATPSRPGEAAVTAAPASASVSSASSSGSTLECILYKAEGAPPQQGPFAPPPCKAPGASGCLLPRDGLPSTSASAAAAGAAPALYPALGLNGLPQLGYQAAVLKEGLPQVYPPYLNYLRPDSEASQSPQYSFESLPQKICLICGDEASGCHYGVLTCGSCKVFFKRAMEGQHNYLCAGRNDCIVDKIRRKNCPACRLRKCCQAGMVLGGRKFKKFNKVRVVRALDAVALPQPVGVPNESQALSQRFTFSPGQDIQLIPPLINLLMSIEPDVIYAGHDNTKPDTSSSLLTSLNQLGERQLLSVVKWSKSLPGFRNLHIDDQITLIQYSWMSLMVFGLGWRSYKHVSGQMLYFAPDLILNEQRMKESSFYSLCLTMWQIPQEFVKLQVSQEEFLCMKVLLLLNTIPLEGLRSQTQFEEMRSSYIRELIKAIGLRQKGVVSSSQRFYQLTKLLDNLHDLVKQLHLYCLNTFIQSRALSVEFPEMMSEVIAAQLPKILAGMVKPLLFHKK
# zebrafish Thyroid Hormone Receptor beta (TRb), thrb (gene 30607), sequence (Q9PVE4 whole entry, looked up): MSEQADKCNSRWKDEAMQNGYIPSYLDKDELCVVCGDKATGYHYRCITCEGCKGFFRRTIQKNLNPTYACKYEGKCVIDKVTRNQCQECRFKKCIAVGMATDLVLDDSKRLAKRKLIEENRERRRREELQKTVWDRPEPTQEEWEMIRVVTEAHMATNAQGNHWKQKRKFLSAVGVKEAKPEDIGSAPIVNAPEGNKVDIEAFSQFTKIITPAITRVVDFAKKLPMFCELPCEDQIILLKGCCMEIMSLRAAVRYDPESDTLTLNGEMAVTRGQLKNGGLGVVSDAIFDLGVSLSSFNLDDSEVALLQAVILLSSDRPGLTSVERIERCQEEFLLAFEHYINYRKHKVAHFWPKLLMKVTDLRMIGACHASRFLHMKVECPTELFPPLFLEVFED
smiles,measurement,setting,value
C=CC1(C)OC(=O)N(c2cc(Cl)cc(Cl)c2)C1=O (stereo not given),AC50,[1],36.6 µM (active)
same,AC50,[2],31.2 µM (active)
same,outcome,[3],inactive
same,outcome,[4],inactive
same,outcome,[5],inactive
same,outcome,[6],inactive
same,outcome,[7],inactive
same,outcome,[8],inactive
same,outcome,[9],inactive
same,outcome,[10],inactive
CC1COC(Cn2cncn2)(c2ccc(Oc3ccc(Cl)cc3)cc2Cl)O1 (stereo not given),AC50,[9],11.5 µM (active)
Oc1ccccc1-c1ccccc1,outcome,[9],inactive
CCOC(=O)C(Cl)Cc1cc(-n2nc(C)n(C(F)F)c2=O)c(F)cc1Cl (stereo not given),outcome,[9],inactive
CCCC1COC(Cn2cncn2)(c2ccc(Cl)cc2Cl)O1 (stereo not given),AC50,[1],67.2 µM (active)
same,AC50,[2],3.79 µM (active)
same,outcome,[3],inactive
same,outcome,[4],inactive
same,outcome,[5],inactive
same,outcome,[8],inactive
same,outcome,[9],inactive
Fc1ccc(Oc2ccnc3cc(Cl)cc(Cl)c23)cc1,AC50,[9],31.1 µM (active)
C=CCC1=C(C)C(OC(=O)C2C(C=C(C)C)C2(C)C)CC1=O (stereo not given),AC50,[9],34 µM (active) and 50 µM (active)
same,outcome,[9],inactive
CCOC(=O)CC(SP(=S)(OC)OC)C(=O)OCC (stereo not given),outcome,[9],inactive
CS/C(C)=N/OC(=O)N(C)SN(C)C(=O)O/N=C(\C)SC,outcome,[9],inactive
COc1nc(NC(C)C)nc(NC(C)C)n1,outcome,[9],inactive
COC(=O)C(C)Oc1ccc(Oc2ccc(Cl)cc2Cl)cc1 (stereo not given),outcome,[9],inactive
CCCCNC(=O)OCC#CI,AC50,[1],10.6 µM (active)
same,outcome,[2],inactive
same,outcome,[3],inactive
same,AC50,[4],25.5 µM (active)
same,outcome,[5],inactive
same,AC50,[7],100 µM (active)
same,AC50,[9],9.77 µM (active)
O=C(Nc1ccccc1)Nc1ccnc(Cl)c1,AC50,[9],50 µM (active)
Cc1c(F)c(F)c(COC(=O)C2C(/C=C(\Cl)C(F)(F)F)C2(C)C)c(F)c1F (stereo not given),outcome,[9],inactive
CON(C)C(=O)Nc1ccc(Cl)c(Cl)c1,AC50,[1],161 µM (active)
same,AC50,[2],5.69 µM (active)
same,outcome,[3],inactive
same,outcome,[4],inactive
same,outcome,[7],inactive
same,outcome,[8],inactive
same,outcome,[9],inactive
same,outcome,[10],inactive
N#Cc1nn(-c2c(Cl)cc(C(F)(F)F)cc2Cl)c(N)c1S(=O)C(F)(F)F (stereo not given),AC50,[9],26.8 µM (active)

# From PubChem BioAssay (EPA / NIEHS)
